# From ChEMBL document CHEMBL3988442, “University of Dundee, Small-Polar-MMV Screening Library” (2021)
# For some of these results: Potency and affinity values are given separately.
# Assays:
# Parameters in all cases: scale not given: direction of the effect not stated beside the values
# [1] = target: Protein translocase subunit SecA (Escherichia coli (strain K12)) (UniProt P10408); test: Assay to Identify E. coli SecA ATPase Inhibitors; type: functional; conditions: 30 µM
# [2] = target: T1, Ubiquitin-activating enzyme e1, putative (Leishmania donovani (strain BPK282A1)) (UniProt E9BSI1); test: Leishmania donovani Ubiquitin Activating Enzyme (LdE1); type: functional; conditions: 30 µM
# T1 sequence (whole entry): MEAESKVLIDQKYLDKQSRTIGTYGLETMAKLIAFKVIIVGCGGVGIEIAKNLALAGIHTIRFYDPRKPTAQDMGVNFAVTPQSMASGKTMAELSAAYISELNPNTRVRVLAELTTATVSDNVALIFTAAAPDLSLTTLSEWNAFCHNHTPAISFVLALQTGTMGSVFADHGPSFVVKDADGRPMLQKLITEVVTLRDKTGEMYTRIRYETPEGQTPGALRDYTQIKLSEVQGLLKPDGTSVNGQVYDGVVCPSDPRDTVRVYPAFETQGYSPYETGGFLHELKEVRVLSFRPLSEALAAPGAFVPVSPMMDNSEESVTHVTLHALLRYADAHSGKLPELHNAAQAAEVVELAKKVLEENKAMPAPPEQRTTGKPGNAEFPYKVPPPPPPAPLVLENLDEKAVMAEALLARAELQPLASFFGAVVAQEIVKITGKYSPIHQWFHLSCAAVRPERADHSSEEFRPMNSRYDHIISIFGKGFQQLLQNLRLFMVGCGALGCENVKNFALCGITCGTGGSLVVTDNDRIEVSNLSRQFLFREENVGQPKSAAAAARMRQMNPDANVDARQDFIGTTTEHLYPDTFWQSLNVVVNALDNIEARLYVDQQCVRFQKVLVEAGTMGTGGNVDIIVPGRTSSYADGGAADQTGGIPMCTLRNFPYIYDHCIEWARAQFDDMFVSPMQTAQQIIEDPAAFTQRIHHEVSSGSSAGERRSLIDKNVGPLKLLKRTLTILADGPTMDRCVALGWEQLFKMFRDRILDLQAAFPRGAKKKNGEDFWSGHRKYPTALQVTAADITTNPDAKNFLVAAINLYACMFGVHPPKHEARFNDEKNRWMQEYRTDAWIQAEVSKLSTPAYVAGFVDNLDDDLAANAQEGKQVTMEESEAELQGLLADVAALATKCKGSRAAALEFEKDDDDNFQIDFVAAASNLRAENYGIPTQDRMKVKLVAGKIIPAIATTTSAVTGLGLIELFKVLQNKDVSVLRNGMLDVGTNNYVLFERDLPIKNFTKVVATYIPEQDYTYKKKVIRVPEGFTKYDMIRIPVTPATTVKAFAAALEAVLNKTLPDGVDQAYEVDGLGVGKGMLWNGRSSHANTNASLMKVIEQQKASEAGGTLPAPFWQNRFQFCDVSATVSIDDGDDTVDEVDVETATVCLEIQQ
# [3] = target: AMP-activated protein kinase, AMPK (Homo sapiens) (UniProt P54646+O43741+P54619+Q9UGJ0+Q9Y478+Q13131+Q9UGI9); test: AMP-dependent Kinase enzyme assay. An in vitro enzyme assay that detects ADP turnover that is directly proportional to AMPK activity. This uses naive AMPK that is activated during the assay with MK-8722; type: functional; conditions: 30 µM
# [4] = target: Sialic acid-binding Ig-like lectin 9 (Homo sapiens) (UniProt Q9Y336); test: Hs-Siglec9 ALPHAscreen SOP 20170721; conditions: 10 µM
# Sialic acid-binding Ig-like lectin 9 (Homo sapiens), sequence (Q9Y336 whole entry): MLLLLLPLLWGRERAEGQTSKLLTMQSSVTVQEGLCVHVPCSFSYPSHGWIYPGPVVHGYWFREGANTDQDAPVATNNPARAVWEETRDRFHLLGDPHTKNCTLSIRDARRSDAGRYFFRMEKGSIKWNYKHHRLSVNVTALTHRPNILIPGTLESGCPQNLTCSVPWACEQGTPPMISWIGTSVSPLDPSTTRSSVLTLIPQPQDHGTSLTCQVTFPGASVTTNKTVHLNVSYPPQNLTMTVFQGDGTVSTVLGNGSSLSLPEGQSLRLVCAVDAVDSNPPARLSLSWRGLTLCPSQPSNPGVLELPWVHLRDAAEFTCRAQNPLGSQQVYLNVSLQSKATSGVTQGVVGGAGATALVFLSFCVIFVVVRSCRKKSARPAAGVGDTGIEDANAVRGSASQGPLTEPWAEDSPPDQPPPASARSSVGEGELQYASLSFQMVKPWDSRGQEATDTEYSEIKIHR
# Trypanosoma cruzi = test: Trypanosoma cruzi phosphomannomutase and mannose-1-phosphate guanylyltransferase assay; type: functional; conditions: 10 µM
# [5] = target: T2, Arginase-2, mitochondrial (Homo sapiens) (UniProt P78540); test: in vitro enzyme assay to detect the production of urea directly proportional to the activity of Arginase II; type: functional; conditions: 33.3 µM; also: in the data most compounds retested in dose-response had high values
# T2 sequence (whole entry): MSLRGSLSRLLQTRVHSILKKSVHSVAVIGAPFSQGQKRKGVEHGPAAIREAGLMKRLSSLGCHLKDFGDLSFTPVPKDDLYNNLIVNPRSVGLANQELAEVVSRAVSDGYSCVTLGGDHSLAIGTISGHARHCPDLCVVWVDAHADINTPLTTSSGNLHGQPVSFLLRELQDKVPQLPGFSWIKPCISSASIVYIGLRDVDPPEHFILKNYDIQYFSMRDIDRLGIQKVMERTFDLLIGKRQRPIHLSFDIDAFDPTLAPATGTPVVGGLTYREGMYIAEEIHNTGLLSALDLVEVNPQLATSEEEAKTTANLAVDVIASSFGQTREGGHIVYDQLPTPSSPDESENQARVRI
# [6] = target: T3, Proteasome subunit beta (Trypanosoma cruzi) (UniProt O96673); test: Trypanosoma cruzi proteasome chymotrypsin-like activity (TcProtChymo) assay.; also: in the data most compounds retested in dose-response had high values; type: functional; conditions: 9.37 µM
# T3 sequence (whole entry): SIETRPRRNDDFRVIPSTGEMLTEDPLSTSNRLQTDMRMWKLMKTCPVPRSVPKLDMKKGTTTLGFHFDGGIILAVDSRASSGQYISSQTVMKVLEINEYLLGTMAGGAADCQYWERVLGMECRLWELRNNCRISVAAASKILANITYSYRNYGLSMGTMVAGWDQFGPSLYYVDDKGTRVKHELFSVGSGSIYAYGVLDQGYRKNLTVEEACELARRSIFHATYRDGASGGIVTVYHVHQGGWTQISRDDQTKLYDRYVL
# Homo sapiens = species on record: Homo sapiens; test: To identify inhibition of the IFN signalling (Jak-Stat) pathway via expression of an eGFP reporter gene under the control of an IFN-stimulated response element (ISRE) containing MxA promoter.; type: functional; conditions: 30 µM
# [7] = target: T4, Tyrosyl-tRNA synthetase, putative (Trypanosoma cruzi (strain CL Brener)) (UniProt Q4DSP6); test: Trypanosoma cruzi tyrosyl tRNA synthetase (TcYRS) _High Tyrosine SOP; type: functional; conditions: 30 µM; also: in the data most compounds retested in dose-response had high values
# T4 sequence (whole entry): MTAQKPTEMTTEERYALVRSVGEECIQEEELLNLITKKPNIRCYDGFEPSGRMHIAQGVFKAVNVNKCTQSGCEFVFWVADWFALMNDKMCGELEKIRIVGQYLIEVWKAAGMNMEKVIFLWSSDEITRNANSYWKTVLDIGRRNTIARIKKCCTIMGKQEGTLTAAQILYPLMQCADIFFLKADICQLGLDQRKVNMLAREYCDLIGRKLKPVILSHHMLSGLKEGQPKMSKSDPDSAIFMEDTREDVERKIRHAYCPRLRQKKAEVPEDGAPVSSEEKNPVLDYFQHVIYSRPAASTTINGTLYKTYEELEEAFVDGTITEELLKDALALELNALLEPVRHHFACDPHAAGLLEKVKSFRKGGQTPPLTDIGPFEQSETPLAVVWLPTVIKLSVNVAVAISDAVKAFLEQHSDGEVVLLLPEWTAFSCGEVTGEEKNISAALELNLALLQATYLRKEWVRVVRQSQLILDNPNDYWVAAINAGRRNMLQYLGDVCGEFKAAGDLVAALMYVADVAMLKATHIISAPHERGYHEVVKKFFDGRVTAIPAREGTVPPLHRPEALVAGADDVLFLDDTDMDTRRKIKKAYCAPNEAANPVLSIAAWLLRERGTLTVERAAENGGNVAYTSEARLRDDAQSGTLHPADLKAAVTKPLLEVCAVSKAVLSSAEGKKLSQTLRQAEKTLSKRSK
# [8] = target: T4, Tyrosyl-tRNA synthetase, putative (Trypanosoma cruzi (strain CL Brener)); test: Trypanosoma cruzi tyrosyl tRNA synthetase (TcYRS) SOP; type: functional; conditions: 30 µM
# [9] = target: Chromo domain-containing protein 1 (Saccharomyces cerevisiae (strain ATCC 204508 / S288c) (Baker's yeast)) (UniProt P32657); test: ScCHD-1 Enzyme Inhibition Assay; type: functional; conditions: 30 µM; also: in the data most compounds retested in dose-response had high values
# Chromo domain-containing protein 1 (Saccharomyces cerevisiae (strain ATCC 204508 / S288c) (Baker's yeast)), sequence (P32657 whole entry, the tested form may be a part): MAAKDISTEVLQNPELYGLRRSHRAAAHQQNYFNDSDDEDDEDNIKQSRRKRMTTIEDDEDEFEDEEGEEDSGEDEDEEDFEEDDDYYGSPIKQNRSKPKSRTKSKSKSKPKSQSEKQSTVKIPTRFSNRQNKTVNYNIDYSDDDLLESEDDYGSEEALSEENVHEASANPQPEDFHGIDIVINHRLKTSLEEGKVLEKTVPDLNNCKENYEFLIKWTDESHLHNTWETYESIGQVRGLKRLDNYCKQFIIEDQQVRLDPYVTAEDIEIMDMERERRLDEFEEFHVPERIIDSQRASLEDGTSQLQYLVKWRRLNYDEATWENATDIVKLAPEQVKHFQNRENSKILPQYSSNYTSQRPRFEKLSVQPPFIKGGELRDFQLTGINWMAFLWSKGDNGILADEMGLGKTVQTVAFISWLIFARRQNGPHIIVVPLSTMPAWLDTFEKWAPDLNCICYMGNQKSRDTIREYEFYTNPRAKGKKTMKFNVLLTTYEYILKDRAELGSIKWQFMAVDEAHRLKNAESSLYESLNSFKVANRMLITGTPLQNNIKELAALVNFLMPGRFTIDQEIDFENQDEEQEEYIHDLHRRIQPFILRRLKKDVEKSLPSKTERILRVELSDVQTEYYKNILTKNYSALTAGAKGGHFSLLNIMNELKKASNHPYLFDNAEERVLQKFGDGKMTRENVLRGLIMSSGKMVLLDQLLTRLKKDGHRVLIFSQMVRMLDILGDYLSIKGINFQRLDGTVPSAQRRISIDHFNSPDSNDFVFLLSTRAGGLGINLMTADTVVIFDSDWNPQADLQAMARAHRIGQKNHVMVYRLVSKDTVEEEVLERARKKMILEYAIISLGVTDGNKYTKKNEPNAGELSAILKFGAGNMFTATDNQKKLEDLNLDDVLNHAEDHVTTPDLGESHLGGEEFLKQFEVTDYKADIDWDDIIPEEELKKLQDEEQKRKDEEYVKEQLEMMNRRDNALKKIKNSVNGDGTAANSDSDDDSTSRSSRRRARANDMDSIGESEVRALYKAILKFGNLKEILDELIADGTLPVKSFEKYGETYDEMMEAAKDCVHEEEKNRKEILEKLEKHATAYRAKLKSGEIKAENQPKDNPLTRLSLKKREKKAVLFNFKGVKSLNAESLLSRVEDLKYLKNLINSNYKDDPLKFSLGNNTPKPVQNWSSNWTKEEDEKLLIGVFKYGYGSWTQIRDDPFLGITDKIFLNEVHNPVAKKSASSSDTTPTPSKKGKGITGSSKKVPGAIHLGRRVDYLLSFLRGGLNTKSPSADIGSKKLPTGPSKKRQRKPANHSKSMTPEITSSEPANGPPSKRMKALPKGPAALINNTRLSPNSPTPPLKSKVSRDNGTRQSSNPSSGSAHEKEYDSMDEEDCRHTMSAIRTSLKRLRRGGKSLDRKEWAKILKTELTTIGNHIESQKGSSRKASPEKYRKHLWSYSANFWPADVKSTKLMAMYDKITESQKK
# Protein translocase subunit SecA (Escherichia coli (strain K12)), sequence (P10408 whole entry): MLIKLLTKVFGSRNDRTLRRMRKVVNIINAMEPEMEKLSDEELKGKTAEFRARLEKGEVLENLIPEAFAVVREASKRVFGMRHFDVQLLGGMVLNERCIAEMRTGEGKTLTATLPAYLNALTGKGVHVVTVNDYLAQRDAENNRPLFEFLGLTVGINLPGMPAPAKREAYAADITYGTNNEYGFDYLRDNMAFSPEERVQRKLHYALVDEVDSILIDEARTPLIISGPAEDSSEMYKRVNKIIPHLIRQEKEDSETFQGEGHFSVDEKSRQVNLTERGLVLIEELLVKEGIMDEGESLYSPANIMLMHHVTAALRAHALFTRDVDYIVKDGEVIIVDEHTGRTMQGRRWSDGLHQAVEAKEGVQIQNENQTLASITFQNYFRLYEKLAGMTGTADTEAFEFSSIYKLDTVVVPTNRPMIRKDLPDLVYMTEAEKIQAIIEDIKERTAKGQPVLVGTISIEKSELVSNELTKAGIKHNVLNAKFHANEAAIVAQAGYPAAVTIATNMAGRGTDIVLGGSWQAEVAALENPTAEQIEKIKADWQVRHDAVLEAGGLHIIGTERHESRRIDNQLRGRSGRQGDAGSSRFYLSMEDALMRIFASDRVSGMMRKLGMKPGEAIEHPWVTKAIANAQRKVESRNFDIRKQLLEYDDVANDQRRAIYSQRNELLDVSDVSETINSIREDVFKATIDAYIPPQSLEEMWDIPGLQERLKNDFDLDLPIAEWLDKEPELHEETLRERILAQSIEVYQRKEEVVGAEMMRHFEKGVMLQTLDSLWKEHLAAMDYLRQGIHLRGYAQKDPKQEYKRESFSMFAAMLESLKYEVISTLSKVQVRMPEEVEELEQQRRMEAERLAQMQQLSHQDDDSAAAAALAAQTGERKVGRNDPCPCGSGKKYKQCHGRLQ
SMILES,Percent Effect [1] [%],Percent Effect [2] [%],Percent Effect [3] [%],Percent Effect [4] [%],Percent Effect (Trypanosoma cruzi) [%],Percent Effect [5] [%],Percent Effect [6] [%],Percent Effect (Homo sapiens) [%],Percent Effect [7] [%],Percent Effect [8] [%],Percent Effect [9] [%]
COCC(=O)N1CCC2(CC1)COCCN2CCN(C)C,0.864,-5.33,-0.00705,4.73,-1.93,-50,0.342,-11.3,3.12,-5,0.531
Cc1ccc(NC(C)C(=O)NCc2cccs2)cc1C (stereo unspecified),-1.89,16.4,6.74,8.58,0.196,-4.54,17.8,21.3,-1.07,20,-5.22
CCN1CCN(c2ncc(-c3cc(C)no3)c(-c3ccc(C)s3)n2)CC1,-2.83,4.05,7.99,2.04,-5.34,-4.41,2.18,-6.45,6.45,11.7,-15.6
CC(C(=O)NCc1ccnc(N(C)C)c1)n1cncn1 (stereo unspecified),-2.02,2.7,-7.17,7.55,8.88,-0.476,17.2,-1.73,5.82,9.76,-3.72
CC(C)c1nc(C2CCCN(C(=O)CCCn3cncn3)C2)no1 (stereo unspecified),-4.23,21.6,-6.76,9.76,2.36,-10.4,12.1,-60.1,8.37,16.1,-12.8
Cc1cc(C)c(CNC(=O)C2CCCN(c3cnccn3)C2)c(=O)[nH]1 (stereo unspecified),-3.46,10.5,-6.83,10.1,-4.13,-1.53,11.5,-8.19,-0.49,-12.2,-5.39
Cc1ccccc1C(=O)N1CCOC2(CNCCOC2)C1 (stereo unspecified),-0.256,2.7,-1.58,2.44,-2.51,-1.43,17.8,11.5,1.59,9.76,-3.15
Cc1nc(COCc2cnc3n2CCN(C2CCC2)C3C)cs1 (stereo unspecified),-2.77,5.33,-2.96,12.2,5.21,-57.2,10.8,-7.58,3.12,7.5,-6.66
Cn1nnc2c1CCN(CC1CC1)C2COCc1ccccc1 (stereo unspecified),-1.15,16,-5.25,-5.75,2.36,5.36,3.44,-2.55,9.57,14.1,-4.41
COCCN1CCC(NCc2ccc(C#N)cc2)C1 (stereo unspecified),-8.38,0,-5.29,8.39,9.55,4.98,1.86,2.29,8.74,21.9,-10.6
O=C(c1cscn1)N1C[C@@H]2C[C@@H](c3nnc(C4CC4)o3)O[C@@H]2C1,1.55,7.79,2.51,-3.79,-10.2,22.6,10.4,7.19,-1.06,6.41,-7.72
